Measured values as given in PubChem BioAssay (NCI).
This is part of a sample that, as a whole, favours compounds with a hit. Of some 83,000 tested, about 20% had one in any assay.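 Results are percent growth after 48 hours of single-concentration exposure. 100 means growth as in untreated cells, lower positive values show inhibition; negative values down to -100 show cell death.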 A number with no mark means an inactive call. The source made the active and inactive calls. Rule for the calls: active = growth percent below 10; inactive = the rest.

test system: MDA-MB-231 breast; assay: NCI-60 one-dose screen, 48 h (100 = growth as untreated, 0 = no growth, -100 = all killed); details: 10 µM unless noted

| SMILES | growth |
| --- | --- |
| CCN(CC)CCCNc1ccnc2cc3ccccc3cc12 | 56.4% |
| Cc1ccc2cccc(Oc3ccc(Nc4ncnc5onc(-c6ccccc6)c45)cc3)c2n1 | 72.2% |
| CCCc1c(C)c2sc(=O)[nH]c2[nH]c1=O | 105% |
| CC(C)[C@H](NC(=O)Cn1cc(C(=O)O)nn1)C(=O)O | 97.6% |
| CC1CCCCN1CCCNC(=O)c1ccc2c(c1)sc1nc(-c3ccc(F)cc3)cn12 (stereo not given) | 75.2% |
| CN(C)c1ccc(/C=C/c2ccnc3c(O)cccc23)cc1 | 36.5% |
| NC(=O)CSc1nc(-c2ccc(F)cc2)cc(-c2ccco2)n1 | 98.3% |
| Clc1ccc(COc2ccc(Nc3ncnc4onc(-c5ccccc5)c34)cc2)cc1 | 76.5% |
| O=S1(=O)N(Cc2ccccc2)[C@@H](Cc2ccccc2)C2O[C@H]2[C@H](Cc2ccccc2)N1Cc1ccccc1 (stereo not given in full) | 24.2% |
| COc1cc(/C=C2\CN(C)C/C(=C\c3cc(CN4CCCC4)c(O)c(OC)c3)C2=O)cc(CN2CCCC2)c1O | 58.9% |
| COc1cc(/C=C2\CN(S(=O)(=O)c3ccccc3)C/C(=C\c3cc(CN4CCCC4)c(O)c(OC)c3)C2=O)cc(CN2CCCC2)c1O | -32.7% (active) |
| COc1ccc(-c2nc(N3CCN(C(=O)C4CCCCC4)CC3)c3c4c(sc3n2)CCCC4)cc1 | 36.9% |
| Nc1cccc(Nc2cc(S(=O)(=O)O)c(N)c3c2C(=O)c2ccccc2C3=O)c1 | 107% |
| CCCCNc1nc(NC(C)(C)C)nc(NC(C)(C)C)n1 | 72% |
| COc1ccc(OC)c(NC(=O)/C(C#N)=C/c2ccco2)c1 | 85.1% |
| O=c1oc2ccc(Br)cc2c(=O)n1-c1ccc(Cl)cc1F | -22.6% (active) |
| COc1ccc(C2=NN(/C=C3\SC(=O)NC3=Nc3ccc(F)cc3)C(c3ccc(F)cc3)C2)cc1 (stereo not given) | 93.8% |
| Nc1no[n+]([O-])c1-c1nnc2c(n1)-c1ccccc1C2=O | 67.8% |
| C=CCN1C(=O)/C(=c2\sc3n(c2=O)NC2C(N=3)N(CC)C(=O)N2CC)c2ccccc21 (stereo not given) | 38.4% |
| O=C1/C(=C/c2ccc(O)cc2)COc2ccc(O)cc21 | 107% |
| COc1cc(/C=C/C(=O)c2c(C)nc3ccccc3c2/C=C/c2ccccc2)cc(OC)c1OC | -0.432% (active) |
| O=c1oc2ccc(F)cc2c(=O)n1-c1ccc(Cl)cc1F | -17.2% (active) |
| CC1(C)CC2(C)OC2C2(C1)N=NC(=Nc1ccccc1)O2 (stereo not given) | 91.8% |
| CCN1C(=O)N(CC)C2Nn3c(s/c(=C4\C(=O)N(C(C)C)c5ccccc54)c3=O)=NC21 (stereo not given) | 24% |
| O=c1c(-c2nc3ccccc3[nH]2)cc2ccccc2n1Cc1cn(Cc2ccc(F)cc2)nn1 | 4.33% (active) |
